From PubChem
HSF1 inh: HSF1 inhibitors in luciferase reporter cells, primary screen, cell-based, NIH3T3, luminescence. NIH3T3-HGL HSE-luciferase, MG132-induced, luminescence 8 h; stronger effect = lower value. 300,000 tested, 0.77% active. AID 2098, 2009. activity change, negative = inhibition, % at 7.5 µM (by protocol);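 active means more than half of replicate wells show activity change below -50%, luminescence cut by over half; inconclusive means some wells, but at most half, below -50%; inactive means no replicate well below -50%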;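 further: luciferase reports HSF-1 transcriptional activity via heat shock element; 0% = median of DMSO wells and -100% = zero luminescence signal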
HSF1 activator: HSF-1 activators, primary screen, NIH3T3-HGL cells, MG132 stress, luminescence, single point; NIH3T3-HGL HSF-1 luciferase reporter, 8 h; 100% = twice DMSO control signal; activation, % at 9 µM; 300,000 tested, 1.7% active;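 active means mean replicate activation of at least 50% with a set share of replicates each reaching 50%; inconclusive means only one of those two conditions met; inactive means mean below 50% and too few replicates reaching it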;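 further: 0% = median of the neutral control wells and 100% = twice that signal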
Vif imaging: HIV Vif self-association inhibitors, primary screen, imaging, HEK293T, single point; HEK293T cells, Vif self-association by quenched fluorescence, 24 h; inhibition, % at 7.49 µM; 340,000 tested, 0.35% active; in the data active means inhibition above about 50%, passing the limit was not always enough; inconclusive means no clear call, values can overlap the other calls; inactive means below about 31%
esBAF inh: Bmi1 luciferase reporter increase in mESCs, primary screen, esBAF inhibitor project, mouse ES cells, Bmi1 luciferase knock-in, single point. 24 h; 100% = twice the neutral-well signal. reporter increase, % at 12.5 µM. 350,000 tested, 2% active; in the data active means activation above about 40%; inconclusive means no clear call, values can overlap the other calls;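 further: 0% = median of the plate's neutral control wells and 100% = double that signal; a rise in the Bmi1 reporter signal indicates esBAF inhibition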
Ring1 derepress: Ring1 mRNA increase in mouse ESCs, confirmation, esBAF inhibitor project, cell-based, mouse ESC, RT-qPCR, cherry-pick; 550 tested, under 10 active; mouse ESC E14, Ring1 mRNA RT-qPCR fold change; shares compounds with esBAF inh; fold change at 33 µM;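 active means Ring1 gene expression raised more than 2-fold over untreated cells in both replicates at either tested dose; inconclusive means only one replicate above 2-fold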;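 further: Ring1 transcript normalised to actin housekeeping signal by TaqMan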
esBAF Fgf4 qPCR: Fgf4 mRNA decrease in mouse ESCs, confirmation, esBAF inhibitor project, cell-based, mouse ESC, RT-qPCR, cherry-pick. mouse ESC E14, Fgf4 mRNA qPCR fold change; stronger effect = lower value. shares compounds with esBAF inh. 550 tested, 4% active. Fgf4 expression fold change at 33 µM;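 active means Fgf4 expression under 0.8 fold of control in both repeat measurements at one or both tested doses; inconclusive means under 0.8 fold in just a single repeat measurement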;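 further: Fgf4 transcript normalised to actin in duplex TaqMan qPCR; cells exposed to compound for 24 h before lysis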
esBAF Bmi1 qPCR: esBAF inhibition via Bmi1 de-repression, confirmation, cell-based, RT-qPCR, mouse ESC, single point, cherry-pick; fold change at 33 µM; shares compounds with esBAF inh; 550 tested, under 10 active; mouse ESE14 ES cells, Bmi1 mRNA qPCR fold; stronger effect = higher value;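 active means Bmi1 expression fold change above 6 at either tested concentration, seen in replicate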
A549 tox SP: A549 cell cytotoxicity, cytotoxicity control, plate reader, single point, cherry-pick | shares compounds with esBAF inh | 550 tested, under 10 active | cell viability change % (negative = cytotoxic), % at 25 µM, hits read low; call rule not given here
HepG2 cytotox SP: HepG2 cell cytotoxicity, cytotoxicity control, plate reader, single point, cherry-pick. shares compounds with esBAF inh. stronger effect = lower value. activity change, negative = inhibition, % at 25 µM. 550 tested, 4% active; in the data active means activity change below about -50%
HEK293 tox SP: HEK293 cell cytotoxicity, cytotoxicity control, plate reader, single point, cherry-pick | activity change, negative = inhibition, % at 25 µM, hits read low | shares compounds with esBAF inh | 550 tested, 3% active; in the data active means activity change below about -38%, passing the limit was not always enough
* marks the source's active call; other numbers are inactive results; ? = inconclusive; · = not tested or not shown. Compounds with a hit are over-represented: about 3.4% of the library has one in this group of screens.

SMILES	HSF1 inh	HSF1 activator	Vif imaging	esBAF inh	Ring1 derepress	esBAF Fgf4 qPCR	esBAF Bmi1 qPCR	A549 tox SP	HepG2 cytotox SP	HEK293 tox SP
O=C(N/N=C/c1ccccc1)c1ccc(NC(=O)c2ccc(F)cc2)cc1	3	27	0	58*	1.2	1.1	1.2	7	8	0
Cc1cccc(-c2noc(Cc3ccc(Cl)cc3)n2)c1	9	35	-3	87*	1.2	?	1.3	-6	-16	2
Cc1ccc(C)c(N2CCN(C(=O)CCc3nc(-c4cccc(Cl)c4)no3)CC2)c1	·	·	·	90*	1.1	1.2	0.86	2	-37	0
CC(=Nc1ccccc1O)c1sc2ccccc2c1O	11	23	0	83*	0.81	1.1	2.2	-10	-9	1
C[C@H](CO)N1C[C@H](C)[C@H](CN(C)Cc2ccc(Cl)c(Cl)c2)Oc2ccc(NC(=O)Nc3ccccc3)cc2CC1=O	·	·	·	-4	·	·	·	·	·	·
CCc1c(C(=O)OCc2ccccc2)[nH]c(C)c1C	10	35	3	53*	1	0.89	2.2	-5	-25	-6
COc1ccc2nc3ccccc3[n+]([O-])c2c1	·	·	-3	72*	1.4	1.3	2.5	-6	-14	-11
O=C(NC1CCCC1)c1cc(-c2ccc(Cl)c(Cl)c2)on1	12	24	1	64*	1	0.87	1.6	0	-31	1
COc1ccc(-c2noc(CCCC(=O)N3CCN(c4cc(C)ccc4C)CC3)n2)cc1	·	·	·	62*	1.2	1	1.6	-3	2	-13
Cc1nnc(SCCn2c(N3CCC(Cc4ccccc4)CC3)nc3c2c(=O)[nH]c(=O)n3C)s1	10	-8	·	·	·	·	·	·	·	·
CN(Cc1nccn1C)C(=O)c1ccc2nc(Cc3ccccc3F)oc2c1	22	27	-3	65*	0.78	0.85	1.5	-16	-47	-26
O=C(C[C@H]1CC[C@H]2[C@@H](COC[C@H](O)CN2C(=O)Nc2ccc(Cl)cc2)O1)N1CCCCC1	·	·	·	21	·	·	·	·	·	·
C[C@@H]1CN([C@@H](C)CO)C(=O)Cc2cc(NC(=O)CCC(F)(F)F)ccc2O[C@H]1CN(C)Cc1ccc(C(=O)Nc2ccccc2N)cc1	·	·	·	-4	·	·	·	·	·	·
CC1CCc2c(sc(NC(=O)c3cccn3C)c2C(N)=O)C1 (stereo unspecified)	·	·	-12	71*	1.1	1	1.5	-11	-17	-19
Cc1ccc(CSc2nnc(CS(=O)Cc3ccc(Cl)cc3Cl)n2C)cc1 (stereo unspecified)	-2	-3	·	2	·	·	·	·	·	·
Cc1noc(C)c1NC(=O)N(C)C[C@@H]1Oc2ccc(NC(=O)Nc3cccc4ccccc34)cc2C(=O)N([C@H](C)CO)C[C@H]1C	·	·	·	2	·	·	·	·	·	·
CS(=O)(=O)c1cccc(-c2csc(N3CCC(C(N)=O)CC3)n2)c1	·	·	-1	68*	1.2	0.86	1.3	-6	2	-6
Cc1ccc(OCc2cc(C(=O)NC(C)Cc3cccnc3)no2)cc1C (stereo unspecified)	18	8	0	72*	1.1	1	1.9	0	-12	-11
Brc1ccc(OCc2nc3ccccc3[nH]2)cc1	38	?	-10	?	·	·	·	·	·	·
CCC(=O)N/C(N)=N/c1nc2ccccc2o1	2	5	0	·	·	·	·	·	·	·
O=C(c1ccncc1)N1N=C(c2ccc(Cl)cc2)CC1c1ccccc1O (stereo unspecified)	2	7	-3	80*	1.4	0.83	1.6	12	24	5
COc1ccc(Cc2nc(-c3cccc(C)c3)no2)cc1	21	33	-2	58*	1	0.88	1.4	-7	-14	-2
c1ccc(-c2cnnc(N3CCCCC3)n2)cc1	-18	-23	-4	55*	1.2	0.94	1.6	-6	-19	-3
COc1ccc(CNC(=O)c2ccc(-c3ccccc3)cc2)cc1	34	?	6	62*	1.3	1.1	1.4	1	-46	-4
Cc1noc(C)c1C(=O)Nc1nc2ccccc2s1	·	·	-1	72*	1.3	1.1	1.6	-19	8	-28
SMILES	HSF1 inh	HSF1 activator	Vif imaging	esBAF inh	Ring1 derepress	esBAF Fgf4 qPCR	esBAF Bmi1 qPCR	A549 tox SP	HepG2 cytotox SP	HEK293 tox SP
COc1ccc(C)c2sc(=NC(=O)c3cccc(N4C(=O)CCC4=O)c3)n(C)c12	16	41	-3	76*	1.5	0.98	1.6	-9	-19	2
Cc1noc(C)c1NC(=O)Nc1ccc2c(c1)C(=O)N([C@H](C)CO)C[C@H](C)[C@H](CN(C)Cc1ccncc1)O2	·	·	·	3	·	·	·	·	·	·
Cc1ccc(Nc2nc(C)cs2)cc1	0	10	10	20	·	·	·	·	·	·
COc1ccc(C2CC(c3ccc(F)cc3)=NN2c2ccccc2)cc1OC (stereo unspecified)	15	34	-3	30	·	·	·	·	·	·
O=C(Nc1cccnc1Cl)c1ccc2c(Cl)c3c(nc2c1)CCC3	9	23	-6	·	·	·	·	·	·	·
CC1CCN(C(=O)CCc2nnc(-c3ccccc3)o2)CC1	20	24	9	74*	0.94	0.94	1.3	-3	-10	-6
Cc1ccc(C(=O)COC(=O)c2cccs2)cc1	11	13	·	·	·	·	·	·	·	·
CN(C)C(=O)C[C@H]1C[C@H]2c3cc(NC(=O)Nc4ccc(F)cc4)ccc3O[C@H]2[C@@H](CO)O1	·	·	·	-1	·	·	·	·	·	·
CO[C@H]1CN(C)C(=O)c2ccc(NS(C)(=O)=O)cc2OC[C@@H](C)N(CC2CCCCC2)C[C@H]1C	·	·	·	-2	·	·	·	·	·	·
C=CCNc1nc(NCc2cccc(OC)c2)c2sc(-c3ccccc3)cc2n1	·	·	-11	71*	3.7*	0.3*	17*	-7	-48	-66*
C[C@H](CO)N1C[C@H](C)[C@@H](CN(C)Cc2ccc(Oc3ccccc3)cc2)Oc2c(NC(=O)Nc3ccc(F)cc3)cccc2C1=O	·	·	·	-1	·	·	·	·	·	·
COCC(=O)Nc1ccc2c(c1)OC[C@@H](C)N(Cc1ccccc1F)C[C@@H](C)[C@@H](OC)CN(C)C2=O	·	·	·	3	·	·	·	·	·	·
CNC[C@H]1Oc2cc(-c3ccc(C(=O)N(C)C)cc3)ccc2S(=O)(=O)N([C@H](C)CO)C[C@@H]1C	·	·	·	-2	·	·	·	·	·	·
COc1cc2c(cc1OC)CN(C(=O)c1ccncc1)CC2	9	10	-3	-3	·	·	·	·	·	·
